Laboratory results: PubChem BioAssay (NCATS)

What was measured:
[1] = qHTS profiling of the MIPE4 collection as inhibitors of Plasmodium falciparum (3D7) proliferation (AID 743344);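 further: scaled between DMSO vehicle wells and 0.29 µM artemisinin as full inhibition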; conditions: P. falciparum 3D7 in erythrocytes, SYBR Green DNA fluorescence, 72 h; at 28.5 µM unless noted
Outline: (§1)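 Erythrocytes infected with P. falciparum (0.3% parasitemia, 2.5% hematocrit) incubated with compounds 72 h at 37 C, 5% CO2. Lysis with saponin/Triton buffer containing SYBR Green I, overnight at room temperature in the dark; DNA fluorescence (485/535 nm) normalised to 0.29 uM artemisinin and DMSO.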

[2] = qHTS profiling of the MIPE4 collection as inhibitors of Plasmodium falciparum (DD2) proliferation (AID 743345); conditions: P. falciparum Dd2 in erythrocytes, SYBR Green DNA, 72 h; at 28.5 µM unless noted
Outline: as §1

## O=C(CCN1CCN(C(=O)OCc2cc(Cl)cc(Cl)c2)CC1)c1ccc2[nH]c(=O)oc2c1
[1]
  parasite growth, % of DMSO control: 101%
[2]
  parasite growth remaining, % of DMSO control (lower = more inhibition): 103%

## Cc1ccc(C(C)(O)c2nc3ccccc3s2)c(C)c1 (configuration not stated)
[1]
  parasite growth, % of DMSO control: 61.8%
[2]
  parasite growth remaining, % of DMSO control (lower = more inhibition): 90.2%

## COc1ccc2cccc(CCNC(C)=O)c2c1
[1]
  parasite growth, % of DMSO control: 56.4%
[2]
  parasite growth remaining, % of DMSO control (lower = more inhibition): 101%

## CC(C)n1nc(-c2ccc3oc(N)nc3c2)c2c(N)ncnc21
[1]
  parasite growth, % of DMSO control: 5.01%
[2]
  parasite growth remaining, % of DMSO control (lower = more inhibition): 9.14%

## Cc1c[nH]c(C=C2C(=O)Nc3ccccc32)c1CCC(=O)O
[1]
  parasite growth, % of DMSO control: 24.1%
[2]
  parasite growth remaining, % of DMSO control (lower = more inhibition): 38.5%

## CC(C)C(=O)Oc1ccc(CO)cc1[C@H](CCN(C(C)C)C(C)C)c1ccccc1
[1]
  parasite growth, % of DMSO control: 37.9%
[2]
  parasite growth remaining, % of DMSO control (lower = more inhibition): 40.7%

## CC1(C)S[C@H]2[C@H](NC(=O)[C@@H](N)c3ccc(O)cc3)C(=O)N2[C@@H]1C(=O)O
[1]
  parasite growth, % of DMSO control: 7.42%
[2]
  parasite growth remaining, % of DMSO control (lower = more inhibition): 103%

## Cc1cccc(Nc2nc(-c3ccncc3)cs2)c1
[1]
  parasite growth, % of DMSO control: 29.1%
[2]
  parasite growth remaining, % of DMSO control (lower = more inhibition): 71%

## O=C(O)c1ccc(-c2c[nH]c3ncc(-c4ccccc4)cc23)cc1C1CCCC1
[1]
  parasite growth, % of DMSO control: 5.48%
[2]
  parasite growth remaining, % of DMSO control (lower = more inhibition): 8.18%

## OC[C@H]1O[C@@H](Oc2cc(O)cc(C=Cc3ccc(O)cc3)c2)[C@H](O)[C@@H](O)[C@H]1O
[1]
  parasite growth, % of DMSO control: 82.6%
[2]
  parasite growth remaining, % of DMSO control (lower = more inhibition): 120%

## C[N+](C)(C)CC(=O)O
[1]
  parasite growth, % of DMSO control: 86.7%
[2]
  parasite growth remaining, % of DMSO control (lower = more inhibition): 96.1%

## C=C1C(=O)OC2C=C(C)CCC=C(C)CCC12 (configuration not stated)
[1]
  parasite growth, % of DMSO control: 238%
[2]
  parasite growth remaining, % of DMSO control (lower = more inhibition): 104%

## CO[C@H]1C=CO[C@@]2(C)Oc3c(C)c(O)c4c(O)c(c5c(c4c3C2=O)NC2(CCN(CC(C)C)CC2)N=5)=NC(=O)C(C)=CC=C[C@H](C)[C@H](O)[C@@H](C)[C@@H](O)[C@@H](C)[C@H](OC(C)=O)[C@H]1C
[1]
  parasite growth, % of DMSO control: 5.28%
[2]
  parasite growth remaining, % of DMSO control (lower = more inhibition): 17.8%

## COc1ccc(-c2nc(N3CCOCC3)c3sc(CN(C)c4ncc(C(=O)NO)cn4)cc3n2)cn1
[1]
  parasite growth, % of DMSO control: 5.2%
[2]
  parasite growth remaining, % of DMSO control (lower = more inhibition): 6.7%

## NC1=N[C@@]2(c3cc(NC(=O)c4ccc(F)cn4)ccc3F)COC[C@@H]2CS1
[1]
  parasite growth, % of DMSO control: 23.2%
[2]
  parasite growth remaining, % of DMSO control (lower = more inhibition): 20.8%

## CCC(=O)O[C@]1(C(=O)CO)CC[C@H]2[C@@H]3CCC4=CC(=O)CC[C@]4(C)[C@@H]3CC[C@@]21C
[1]
  parasite growth, % of DMSO control: 37.1%
[2]
  parasite growth remaining, % of DMSO control (lower = more inhibition): 93.6%

## O=C(Nc1c(Cl)cncc1Cl)c1ccc(OC(F)F)c(OCC2CC2)c1
[1]
  parasite growth, % of DMSO control: 109%
[2]
  parasite growth remaining, % of DMSO control (lower = more inhibition): 100%

## CC(C)=CC[C@@H](O)C1=CC(=O)c2c(O)ccc(O)c2C1=O
[1]
  parasite growth, % of DMSO control: 3.69%
[2]
  parasite growth remaining, % of DMSO control (lower = more inhibition): 5.8%

## Nc1ncnc2c1ncn2[C@@H]1O[C@H](CO)C[C@@H]1O
[1]
  parasite growth, % of DMSO control: 43.4%
[2]
  parasite growth remaining, % of DMSO control (lower = more inhibition): 56.1%

## O=C(O)C(O)Cc1ccc(O)c(O)c1 (configuration not stated)
[1]
  parasite growth, % of DMSO control: 102%
[2]
  parasite growth remaining, % of DMSO control (lower = more inhibition): 79.5%

## O=C(NOCC(O)CO)c1cc(Br)c(F)c(F)c1Nc1ccc(I)cc1F (configuration not stated)
[1]
  parasite growth, % of DMSO control: 89.4%
[2]
  parasite growth remaining, % of DMSO control (lower = more inhibition): 87.4%

## CNC1CCC(N(Cc2cccc(-c3ccncc3)c2)C(=O)c2sc3c(F)ccc(F)c3c2Cl)CC1 (configuration not stated)
[1]
  parasite growth, % of DMSO control: 4.87%
[2]
  parasite growth remaining, % of DMSO control (lower = more inhibition): 7.02%

## CO[C@H]1C[C@@H]2CC[C@@H](C)[C@@](O)(O2)C(=O)C(=O)N2CCCC[C@@H]2C(=O)O[C@H]([C@@H](C)C[C@@H]2CC[C@H](O)[C@H](OC)C2)CC(=O)[C@H](C)C=C(C)[C@@H](O)[C@@H](OC)C(=O)[C@H](C)C[C@H](C)C=CC=CC=C1C
[1]
  parasite growth, % of DMSO control: 5.33%
[2]
  parasite growth remaining, % of DMSO control (lower = more inhibition): 9.31%

## COc1ccc2cc(-c3nc(-c4ccc(S(C)=O)cc4)[nH]c3-c3ccncc3)ccc2c1 (configuration not stated)
[1]
  parasite growth, % of DMSO control: 6.21%
[2]
  parasite growth remaining, % of DMSO control (lower = more inhibition): 9.3%

## CCNc1cc(NC2CCC(O)CC2)nc(Nc2ccc3c(ccn3Cc3ccccc3)c2)n1 (configuration not stated)
[1]
  parasite growth, % of DMSO control: 4.9%
[2]
  parasite growth remaining, % of DMSO control (lower = more inhibition): 6.69%

## O=C(OCC#CCSc1nnc(-c2cccc3ccccc23)o1)c1cc2ccccc2s1
[1]
  parasite growth, % of DMSO control: 49.1%
[2]
  parasite growth remaining, % of DMSO control (lower = more inhibition): 83%

## N#CC1(c2ccc(NC(=O)c3cccnc3NCc3ccncc3)cc2)CCCC1
[1]
  parasite growth, % of DMSO control: 18.4%
[2]
  parasite growth remaining, % of DMSO control (lower = more inhibition): 72.9%

## N#CC(=C(N)Sc1ccccc1N)C(C#N)=C(N)Sc1ccccc1N
[1]
  parasite growth, % of DMSO control: 4.41%
[2]
  parasite growth remaining, % of DMSO control (lower = more inhibition): 12.1%

## CC(=NNC(=S)N1CCC1)c1ccccn1
[1]
  parasite growth, % of DMSO control: 5.99%
[2]
  parasite growth remaining, % of DMSO control (lower = more inhibition): 5.88%

## O=C(O)[C@H]1O[C@H](Oc2cc3oc(-c4ccccc4)cc(=O)c3c(O)c2O)[C@H](O)[C@@H](O)[C@H]1O
[1]
  parasite growth, % of DMSO control: 69.9%
[2]
  parasite growth remaining, % of DMSO control (lower = more inhibition): 89%

## O=C1Nc2ccc(Cl)cc2C(C#CC2CC2)(C(F)(F)F)O1 (configuration not stated)
[1]
  parasite growth, % of DMSO control: 40.8%
[2]
  parasite growth remaining, % of DMSO control (lower = more inhibition): 76%

## O=c1c(-c2ccc(O)cc2)coc2cc(OC3O[C@H](CO)[C@H](O)[C@H](O)[C@H]3O)cc(O)c12 (some centres not stated)
[1]
  parasite growth, % of DMSO control: 57%
[2]
  parasite growth remaining, % of DMSO control (lower = more inhibition): 88.8%

## Cc1ccn(-c2ccc(-c3ncco3)cc2)c(=O)c1-c1ccc2nc(N)ncc2c1
[1]
  parasite growth, % of DMSO control: 21.1%
[2]
  parasite growth remaining, % of DMSO control (lower = more inhibition): 78.6%

## c1ccc2c(Cc3c[nH]c4ccccc34)c[nH]c2c1
[1]
  parasite growth, % of DMSO control: 22.8%
[2]
  parasite growth remaining, % of DMSO control (lower = more inhibition): 60.6%

## Nc1nc(F)nc2c1ncn2[C@@H]1O[C@H](COP(=O)(O)O)[C@@H](O)[C@H]1O
[1]
  parasite growth, % of DMSO control: 27.2%
[2]
  parasite growth remaining, % of DMSO control (lower = more inhibition): 19.9%

## CNC(=O)c1ccc2cc(C3(O)CCn4cncc43)ccc2c1 (configuration not stated)
[1]
  parasite growth, % of DMSO control: 84.5%
[2]
  parasite growth remaining, % of DMSO control (lower = more inhibition): 86.6%
